# Measurements taken from PubChem BioAssay (NCATS).
# Inconclusive results are not listed. A call without a number means that no potency is given here. The source made the active and inactive calls. The call rests on the fitted dose curve; in most records, active means well fitted inhibition curve with a large enough effect; inconclusive means small, poorly fitted or top-dose-only effect; inactive means flat fitted curve, though single readings scatter.
# System: CRL-7250
# Experiment: qHTS assay to identify novel small-molecules to repurpose for Merkel cell carcinoma treatment (AID 1296009); further: nearly all actives have a fitted effect of over 60% in size
# Conditions: MCC and control cell lines, CellTiter-Glo viability, 72 h; series mostly up to 92 µM
# Summary of the method: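 CellTiter-Glo luminescence after 72 hr compound exposure at 37 degree celsius gave cell viability. Libraries NPC and MIPE were run as 8- and 11-point dose responses; RLUs normalized to DMSO (negative) and no-cell (cytotoxicity) controls.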
Structure (SMILES),Potency,outcome
CC(=O)OC[C@]12[C@H](OC(C)=O)[C@H](OC(=O)c3ccccc3)[C@@H]3[C@@H](OC(C)=O)[C@]1(OC3(C)C)[C@H](C)C[C@H](OC(=O)c1ccccc1)[C@@H]2OC(=O)c1ccccc1,inactive,
CC(=O)O[C@@H]1[C@H](O[C@@H]2O[C@@H](CO)[C@H](O)[C@H]2O)[C@@H](O[C@@H]2O[C@@H](C)[C@H](O[C@@H]3OC[C@@H](O)[C@H](O)[C@H]3O)[C@@H](O)[C@H]2O)[C@H](OC(=O)[C@]23CCC(C)(C)C[C@H]2C2=CCC4[C@@]5(C)CC[C@H](O[C@@H]6O[C@H](C(=O)O)[C@@H](O)[C@H](O)[C@H]6O[C@@H]6O[C@H](CO)[C@H](O)[C@H](O)[C@H]6O)[C@@](C)(C=O)C5CC[C@@]4(C)[C@]2(C)CC3)O[C@@H]1C (stereo not given in full),,inactive [at 9.27 µM]
O=C(O)c1ccccc1NC(=O)N1CCC(c2ccccc2C(F)(F)F)CC1,inactive,
C=C1CCC2C(C)(C)C(O)CCC2(C)C1CCC(C)CCOC(C)=O (stereo not given),inactive,
CC1=CCC2C(C)(CO)CCCC2(CO)C1CO (stereo not given),inactive,
Cc1nc2ccc(CN(C)c3ccc(C(=O)NC(CCC(=O)O)C(=O)O)s3)cc2c(=O)[nH]1 (stereo not given),inactive,
C[C@@H]1C(=O)O[C@H]2[C@H]1CC[C@@]1(C)C(=O)C=C[C@](C)(O)[C@H]21,inactive,
C[C@@H]1O[C@@H](O[C@H]2[C@H](OC(=O)[C@]34CCC(C)(C)C[C@H]3C3=CCC5[C@@]6(C)C[C@H](O)[C@H](O[C@@H]7O[C@H](CO)[C@@H](O[C@H]8OC[C@](O)(CO)[C@H]8O)[C@H](O)[C@H]7O)[C@@](C)(CO)C6[C@H](O)C[C@@]5(C)[C@]3(C)C[C@H]4O)OC[C@H](O)[C@@H]2O)[C@H](O)[C@H](O)[C@H]1O[C@@H]1OC[C@@H](O)[C@H](O[C@@H]2OC[C@](O)(CO)[C@H]2O)[C@H]1O (stereo not given in full),,inactive [at 9.27 µM]
COc1cccc(OC)c1-c1nc(C(=O)N[C@@H](CC(C)C)C(=O)O)cn1-c1ccnc2cc(Cl)ccc12,inactive,
COC(=O)[C@@H](NC(=O)[C@H](CC(C)C)NC(=O)N(Cc1ccccc1)C[C@@H](O)[C@H](Cc1ccccc1)NC(=O)OC(C)(C)C)C(C)C,,inactive [at 9.27 µM]
O=C(Nc1ccccc1-c1cn2c(CN3CCNCC3)csc2n1)c1ccc2ccccc2n1,inactive,
COC1OC(O)C2(CCC3(O2)C(C)CC2OC(=O)C4(C)CCCC3(C)C24)C1O (stereo not given),inactive,
COc1c2c(c(C)c3c1C(=O)OC3)OC1(C)CC(O)C(C(C)(C)O)C(C)(CCC(=O)O)C1C2 (stereo not given),inactive,
C=CC1(C)C=C2C(O)CC3C(C)(C(=O)O)CCCC3(C)C2CC1 (stereo not given),inactive,
CC1=C2C[C@H]3O[C@@]3(C)CCC3O[C@@]3(C)C[C@@]2(O)OC1=O (stereo not given in full),inactive,
COc1ccc(CN2C(=O)C(=O)c3cc(S(=O)(=O)N4CCC[C@H]4COc4cccnc4)ccc32)cc1,inactive,
COc1cc(C(C)=O)c(OC)c2c1OC(C)(C)C=C2,inactive,
C[C@@H]1[C@H]2[C@H](O[C@@H]3O[C@H](CO)[C@@H](O)[C@H](O)[C@H]3O)OC=C(C(=O)O)[C@H]2C[C@@H]1O,inactive,
C[C@H](N)C(=O)N[C@@H](Cc1ccc(O)cc1)C(=O)N1CCC[C@H]1C(=O)NCC(=O)N[C@@H](CCCCN)C(=O)N[C@@H](Cc1ccccc1)C(N)=O,,inactive [at 9.27 µM]
CON(C)C(=O)[C@H](O)[C@H](Cc1ccccc1)NC(=O)c1cc2cc(Cl)ccc2[nH]1,inactive,

Structure (SMILES),Potency,outcome
CCCN1CCC=C(c2cc(-c3ccc(C)cc3)no2)C1,inactive,
CC(C)C1(O)NC(=O)C(CC2(O)c3ccccc3N3C(=O)C(C)(C)NC32)n2c1nc1ccccc1c2=O (stereo not given),inactive,
COc1ccc(S(=O)(=O)Nc2c(C)cc(C)cc2C)cc1,inactive,
C=CC1(C)CC2=CCC3C(C)(C(=O)O)CCCC3(C)C2CC1OC(C)=O (stereo not given),inactive,
CC1(C)C2CC=C(COC3OC(COC4OCC(O)(CO)C4O)C(O)C(O)C3O)C1C2 (stereo not given),inactive,
CCOC(=O)c1cc(C#N)c(N2CCC(C(=O)NS(=O)(=O)Cc3ccccc3)CC2)nc1C,inactive,
O=C(Nc1ccc2[nH]ncc2c1)C1CCC1,inactive,
C[C@@H]1CC[C@]2(C(=O)O[C@@H]3O[C@H](CO[C@@H]4O[C@H](CO)[C@@H](O)[C@H](O)[C@H]4O)[C@@H](O)[C@H](O)[C@H]3O)CC[C@]3(C)C(=CCC4[C@@]5(C)CC[C@H](O)[C@](C)(C(=O)O)C5CC[C@]43C)[C@@H]2[C@]1(C)O (stereo not given in full),,inactive [at 9.27 µM]
CC1(CO)CC(O)C2(C)CCC3(C)C(=CCC4C5(C=O)CCC(OC6OC(C(=O)O)C(O)C(O)C6OC6OC(C(=O)O)C(O)C(O)C6O)C(C)(C)C5CCC43C)C2C1 (stereo not given),,inactive [at 9.27 µM]
c1nc(NC2CCCCCC2)c2cc(CNC[C@H]3CCCO3)sc2n1,inactive,
OCC1=CC[C@@H]2C=CO[C@@H](O[C@@H]3O[C@H](CO)[C@@H](O)[C@H](O)[C@H]3O)[C@H]12,inactive,
CC(C)=CCC[C@](C)(O[C@@H]1O[C@H](CO[C@@H]2OC[C@H](O)[C@H](O)[C@H]2O)[C@@H](O)[C@H](O)[C@H]1O)[C@H]1CC[C@]2(C)[C@@H]1[C@H](O)C[C@@H]1[C@@]3(C)CC[C@H](O[C@@H]4O[C@H](CO)[C@@H](O)[C@H](O)[C@H]4O[C@@H]4O[C@H](CO)[C@@H](O)[C@H](O)[C@H]4O)C(C)(C)[C@@H]3CC[C@]12C,inactive,
COC1CCCC/C(C)=C/C2C=C(C)C(C)C3C(CC(C)C)NC(=O)C23C(=O)C1 (stereo not given),inactive,
CN(Cc1ccc(C(=O)O)cc1)c1ccc(OCc2c(-c3c(Cl)cccc3Cl)noc2C2CC2)nc1C(F)(F)F,inactive,
COc1cc(O)c2c(c1Cl)CC(C)OC2=O (stereo not given),inactive,
COc1cc([C@@H]2Oc3c(OC)cc(CCCO)cc3[C@@H]2CO[C@@H]2O[C@H](CO)[C@@H](O)[C@H](O)[C@H]2O)ccc1O,inactive,
CC1(C)C2CC[C@]3(C)C(C(=O)C=C4[C@H]5C[C@@](C)(C(=O)O)CC[C@]5(C)CC[C@]43C)[C@@]2(C)CC[C@@H]1O (stereo not given in full),inactive,
C=C1CC[C@@H]2[C@@](C)(CO[C@@H]3O[C@H](CO)C(O)[C@H](O)C3O)[C@H](O)CC[C@@]2(C)[C@@H]1CC/C(C)=C/CO (stereo not given in full),,inactive [at 9.27 µM]
C=C1CC[C@@H]2[C@@](C)(CO[C@@H]3O[C@H](CO)[C@@H](O)[C@H](O)[C@H]3O)[C@H](O)CC[C@@]2(C)[C@@H]1CC/C(C)=C/CO[C@@H]1O[C@H](CO)[C@@H](O)[C@H](O)[C@H]1O,inactive,
C[C@H]1/C=C/C=C/C=C/C=C/C=C/[C@@H](O)[C@H](C(=O)O)[C@H](O)C[C@H](O)CCC[C@H](O)C[C@H](O)C[C@H](O)[C@@H](C)C(=O)O[C@@H]1C,inactive,
